Measured values reported in article PMC4336329 (PLoS ONE, 2015).
Screen size: about 310,000 compounds; about 14,000 (4.5%) showed an effect of 50% or more. Effects have a minus sign here. The list comes from a sample in which strong results are over-represented; it also holds similar structures and randomly drawn compounds.

Each molecule was assayed against human ether-à-go-go-related gene (hERG) potassium channel (human, UniProt Q12809) (assay: primary screen, population patch clamp on CHO cells stably expressing hERG; higher = less effect of the substance).
human ether-à-go-go-related gene (hERG) potassium channel, sequence (Q12809 whole entry, looked up): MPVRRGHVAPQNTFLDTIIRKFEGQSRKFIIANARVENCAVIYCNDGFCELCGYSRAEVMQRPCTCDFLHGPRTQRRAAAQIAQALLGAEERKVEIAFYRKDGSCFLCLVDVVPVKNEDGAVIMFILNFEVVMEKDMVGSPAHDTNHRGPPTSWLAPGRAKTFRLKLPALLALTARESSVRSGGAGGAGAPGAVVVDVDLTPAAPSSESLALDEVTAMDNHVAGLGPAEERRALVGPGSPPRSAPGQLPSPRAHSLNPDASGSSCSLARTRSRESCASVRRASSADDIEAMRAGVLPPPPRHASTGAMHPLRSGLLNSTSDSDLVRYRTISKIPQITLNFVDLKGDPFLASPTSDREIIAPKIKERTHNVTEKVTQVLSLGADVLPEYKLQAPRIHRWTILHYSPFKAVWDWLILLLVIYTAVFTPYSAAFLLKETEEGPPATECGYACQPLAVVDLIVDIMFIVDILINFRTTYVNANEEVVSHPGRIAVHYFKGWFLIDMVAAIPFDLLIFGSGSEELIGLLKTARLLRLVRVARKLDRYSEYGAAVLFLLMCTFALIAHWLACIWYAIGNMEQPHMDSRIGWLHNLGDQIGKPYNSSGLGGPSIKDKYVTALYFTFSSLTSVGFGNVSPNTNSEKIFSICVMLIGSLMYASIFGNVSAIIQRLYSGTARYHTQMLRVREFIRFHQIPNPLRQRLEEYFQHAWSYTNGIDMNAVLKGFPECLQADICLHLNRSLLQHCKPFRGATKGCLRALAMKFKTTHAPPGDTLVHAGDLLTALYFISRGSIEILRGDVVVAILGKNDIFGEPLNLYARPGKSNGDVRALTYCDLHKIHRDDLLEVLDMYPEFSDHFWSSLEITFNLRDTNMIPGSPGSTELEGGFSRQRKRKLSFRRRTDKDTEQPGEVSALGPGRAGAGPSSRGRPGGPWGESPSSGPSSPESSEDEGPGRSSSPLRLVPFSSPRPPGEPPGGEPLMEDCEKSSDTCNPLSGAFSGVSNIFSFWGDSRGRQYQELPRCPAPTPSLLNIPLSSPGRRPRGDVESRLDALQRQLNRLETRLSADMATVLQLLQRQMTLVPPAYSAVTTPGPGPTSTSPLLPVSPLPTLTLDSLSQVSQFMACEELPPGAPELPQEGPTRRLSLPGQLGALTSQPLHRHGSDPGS
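Also: peak tail current of the secondary pulse compared with the same well before compound.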

SMILES	hERG current change (%, negative = inhibition) at 10uM
N#Cc1nc(COc2ccccc2F)oc1NCCCn1ccnc1	-42.5%
COc1ccc(COCC(O)CN2CCCCC2)cc1OC.Cl (stereo not shown)	16.6%
O=C(O)COc1ccc(Br)cc1/C=N\Nc1ccccn1	15.2%
COc1cccc(NC(=O)CCC(=O)Nc2cccc(OC)c2)c1	10.5%
CCOc1ccc(NS(=O)(=O)c2ccc(NC(=O)C3CCCO3)cc2)cc1 (stereo not shown)	20.7%
COC(=O)c1cc(-c2c(-c3cc(OC)c(OC)c(OC)c3)noc2C)cc([N+](=O)[O-])c1	-67.8%
O=C(NCc1ccco1)/C(=C\c1cccnc1)NC(=O)c1ccccc1F	-51.1%
CNC(=S)NC1CC2CCCC(C1)N2Cc1ccccc1OC (stereo not shown)	-10.1%
CC(C)c1ccc(S(=O)(=O)N2CCN(CC(=O)c3ccc(O)c(O)c3)CC2)cc1	-24.6%
O=C(CNC(=O)c1ccco1)OCc1ccc(C(=O)c2ccccc2)cc1	-69.2%
CC1(C)Cc2cccc(OCC(=O)NCc3cccs3)c2O1	-0.101%
CCN(CC)CCCN=C(C)C1=C(O)c2ccccc2C1=O	-41.2%
Cl.O=C1C2C3C=CC(C4CC34)C2C(=O)N1CCCCN1CCN(c2ccc(F)cc2)CC1 (stereo not shown)	-69.3%
CC(C)=CC(=O)O[C@H]1[C@@H]2[C@H](C)C(=O)O[C@@H]2C[C@@H](C)[C@@H]2[C@@H](O)CC(=O)[C@]21C	22.4%
COC(=O)c1cn(C(=O)c2ccccc2F)nc1N	-5.96%
Cc1ccc2c(c1)N(CC(=O)NCc1cccs1)C(=O)CO2	5.4%
CNc1cnn(-c2ccc(C)cc2)c(=O)c1Sc1ccc(C)cc1	-8.7%
CNC(=O)/C(C#N)=C/c1ccc(-c2ccccc2[N+](=O)[O-])o1	8.72%
CN1CCCN(C(=O)/C=C/c2ccc(F)cc2)CC1	-23.7%
O=C(NCc1ccc(F)cc1)c1cc(S(=O)(=O)N2CCOCC2)ccc1F	-20.6%
NC(=O)C1CCN(CC(=O)Nc2nccs2)CC1	10.9%
Fc1ccc2c(c1)C(c1ccc(N3CCOCC3)cc1)=NNC(c1cccs1)=N2	-1.96%

SMILES	hERG current change (%, negative = inhibition) at 10uM
Cc1cc2oc(=O)cc(C)c2c(=O)o1	-65.8%
CN(C)c1nc(SCC#N)nc(N(C)C)n1	-3.57%
COC(=O)c1c(NC(=O)CSc2nnc(Cn3nnc4ccccc43)n2C)sc(C)c1C	-62.7%
O=C(c1ccoc1)N1CCC(CO)(CCc2ccccc2)CC1	-28.7%
O=Cc1cn(CCC(=O)O)nc1-c1cccc2ccccc12	13.5%
Cc1cc(NN)nc(Cc2ccccc2)n1	10.2%
COc1cc(C(=O)NCC(=O)N/N=C(/C)c2cccs2)cc(OC)c1OC	-0.388%
Cc1ccc2c(c1)c1c(n2CC(O)CN2CCC(C)CC2)CCCC1 (stereo not shown)	-58.1%
COc1cccc(CN(C)CC(O)COC(c2ccccc2)c2ccccc2C)c1 (stereo not shown)	-72.1%
Cc1ccc2c(cnn2C(=O)CCCC(=O)NCc2ccc(F)cc2)c1	-9.47%
CCC(C)Sc1nc2c(c(=O)[nH]c(=O)n2C)n1Cc1ccc(Cl)cc1 (stereo not shown)	1.92%
COc1cc2c(cc1OC)CN(C(=S)Nc1ccccc1)CC2	-7.19%
Cc1c(Cl)cccc1NC(=O)Nc1ccn(C)n1	5.52%
COc1ccc(C(=O)N=c2sc3c(C)ccc(OC)c3n2C)cc1OC	7.38%
CC(CNS(=O)(=O)c1ccc2c(c1)CC(=O)N2C)c1ccccc1 (stereo not shown)	-12.3%
Cc1ccc2c(CN3CCOCC3)cc(=O)oc2c1	-27.6%
COc1cccc(-c2nn(-c3ccccc3)cc2CNC(C)Cn2cncn2)c1 (stereo not shown)	-42.5%
Cc1ccc(NC(=O)c2sc3ccccc3c2Cl)nc1	8.87%
O=C(Nc1nc(-c2ccc(Cl)cc2Cl)cs1)c1ccc(OCC2CCCO2)cc1 (stereo not shown)	6.82%
CN(C)C(=O)Oc1ccc(OCc2n(C)c3ccccc3[n+]2C)cc1.[Cl-]	5.79%
O=C(NCCc1ccc(Cl)cc1)c1ccc(CS(=O)Cc2ccc(Cl)cc2)o1 (stereo not shown)	-39.8%
CCOc1ccc(N(CC(=O)NCCSCc2ccc(Cl)cc2)S(C)(=O)=O)cc1	4.71%

SMILES	hERG current change (%, negative = inhibition) at 10uM
CCOC(=O)Cc1csc(NC(=O)CC)n1	3.71%
CN(C)c1ccc(CN(C(=O)COc2ccc(F)cc2)C2CCS(=O)(=O)C2)cc1 (stereo not shown)	-16.6%
COc1ccc(OCC(O)CN2C(=O)c3ccccc3C2=O)cc1 (stereo not shown)	8.41%
CSc1ccccc1NC(=O)COc1ccc(Cl)cc1Cl	-0.82%
Cc1ccc(S(=O)(=O)CCC(=O)NCc2ccc(Cl)cc2)cc1	-3.96%
CN(C)c1cc[n+](CC(=O)c2ccc(-c3ccccc3)cc2)cc1.[Cl-]	-2.97%
CCCCCCCNC(=O)C1(CC2CC(c3cccc(Br)c3)=NO2)CCN(C(=O)c2cc(OCC)c(OCC)c(OCC)c2)CC1 (stereo not shown)	4.79%
CCOC(=O)c1cc(CC)sc1NC(=O)C1CC1	-7.16%
COc1ccccc1/C=C(/NC(=O)c1ccccc1)C(=O)NCCCn1ccnc1	2.6%
CCOC(=O)c1ccc(NC(=S)N2CCSC2c2ccc(Br)cc2)cc1 (stereo not shown)	5.4%
Cc1ccc(CN2CCN(C/C=C/c3ccc(F)cc3)CC2CCO)o1 (stereo not shown)	-54.5%
O=C(O)CCC(=O)N1CCN(Cc2ccc3c(c2)OCO3)CC1	11.6%
O=C(CCC1CCCCC1)NCCN1C2=NC[C@@H](Cc3ccccc3)N2C[C@H]1Cc1ccc(O)cc1	-69.3%
COCc1c(C(=O)N2CCN(c3ccc(C(F)(F)F)cn3)CC2)oc2ccccc12	-23.7%
CC(=O)N1CCc2cc(S(=O)(=O)NCCC(=O)NC3CCCc4ccccc43)ccc21 (stereo not shown)	2.54%
c1coc(CNc2c3c(nc4ccccc24)CCC3)c1	-78.7%
CCC(C)(C)NC(=O)c1ccc2c(c1)S(=O)(=O)c1ccccc1C2=O	-16.8%
Cc1cc(Cl)ccc1OCCCC(=O)NCCCn1ccnc1	-68.1%
CCOc1ccc(CN2CCN(Cc3ccsc3)C(CCO)C2)cc1CO (stereo not shown)	-39.4%
COc1cc(NC(=O)Cc2cccs2)c(C(=O)O)cc1OC	21.7%
O=C(Cn1nnc(-c2ccccc2NC(=O)c2ccco2)n1)Nc1ccccc1	16.1%
N#C/C(=C\c1ccc(N2CCOCC2)o1)C(=O)NCCc1ccccc1	-57.9%

SMILES	hERG current change (%, negative = inhibition) at 10uM
CCOc1ccc(/C=N/NC(=O)c2ccccc2O)cc1CN1CC2CC(C1)c1cccc(=O)n1C2 (stereo not shown)	-16.7%
O=C(O)C(=O)O.OC(COC(c1ccc(F)cc1)c1ccc(F)cc1)CN1CCCC(C(F)(F)F)C1 (stereo not shown)	10.8%
O=C(CN1CCC(n2nnc3cc(F)ccc32)CC1)Nc1ccc2c(c1)CCC2	-21.3%
COc1cccc(OCc2cc(C(=O)N3CCN(C)C(c4ccccc4)C3)no2)c1 (stereo not shown)	-6.09%
O=C(c1cc(F)c(F)cc1Cl)N1CCN(CCc2ccccc2)CC1	-71.6%
COc1cc2c(c(OC)c1OC)-c1ccc(O)c(=O)cc1C(NC(C)=O)CC2 (stereo not shown)	13.7%
Cc1oc(-c2ccccc2F)nc1CN1CCC(C(=O)NCc2cccs2)CC1	-63.7%
CCCCC(O)(CCCC)C(=O)N/N=C(\C)c1ccc(Cl)cc1	-66.9%
COc1cccc(-c2noc(Cn3nc(C)c([N+](=O)[O-])c3C)n2)c1	-6.89%
O=C1C(Cl)=C(Nc2ccccc2O)C(=O)N1c1ccccc1	0.891%
COc1ccccc1C(=O)NNC(=O)C1CC=CCC1 (stereo not shown)	18.7%
Cc1ccc(-n2c(C)cc(/C=C3/C(=O)NC(=O)N(C)C3=O)c2C)cc1	15.2%
CC(C)(C)CN1CCNC(=O)C1CC(=O)NC1Cc2ccccc2C1 (stereo not shown)	4.08%
Cc1c(Cl)ccc2c1NC(=O)C21NC(CCC(N)=O)[C@H]2C(=O)N(c3ccc(Cl)cc3)C(=O)[C@H]21 (stereo partly shown)	7.5%
O=C(NC1CCN(C(=S)Nc2ccc(F)cc2)CC1)c1ccco1	-39%
CN1CCN(c2nc(-c3ccccc3)c3cc(Cl)ccc3n2)CC1	-48.1%
O=C(O)c1cc([N+](=O)[O-])c(NCc2cccnc2)c([N+](=O)[O-])c1	9.52%
CCC(C)n1c(SCC(=O)Nc2cc(C(C)(C)C)nn2-c2ccccc2)nc2ccccc2c1=O (stereo not shown)	3.57%
FC(F)(F)c1ccc(-c2noc(CN3CCCN(C4CCCCC4)CC3)n2)cc1	-75.7%
